# The list is not random: actives were taken first. Their share in the collection is about 6.6%.
# KB-V1 cytotox: qHTS assay for MDR1-selective chemotherapeutics: Primary screen using the drug-selected MDR subline cells KB-V1. KB-V1 MDR cells viability, CellTiter-Glo, 72 h. 400,000 tested, 3.4% active. Potency, µM (titrated, usually from 46.1 µM), hits mostly cytotoxic; further: on the % scale 0 is the no-effect control and ±100 the full control effect; nearly all actives have a fitted effect of over 60% in size
#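 KB-V1 MDR subline cells in DMEM (phenol-red free, 10% FBS) exposed to compounds in qHTS concentration series for 72 h at 37 degrees C. Viability read by CellTiter-Glo luminescence; concentration-effect curves fitted after normalization and correction.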
# KB-3-1 cytotox: qHTS assay for MDR1-selective chemotherapeutics: Primary screen using the parental adenocarcinoma cell KB-3-1. KB-3-1 viability, CellTiter-Glo ATP luminescence, 72 h. Potency, µM (top dose mostly 46.1 µM), actives largely listed as cytotoxic. 400,000 tested, 1.4% active. AID 1347075, 2019; further: on the % scale 0 is the no-effect control and ±100 the full control effect; nearly all actives have a fitted effect of over 60% in size
#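 KB-3-1 cells, DMEM (no phenol red) + 10% FBS; compound by pin transfer, 72 h, 37 °C. Readout: CellTiter-Glo luminescence after 10 min. Data normalized, curve-fitted.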
# HT1080-NT tox: qHTS for induction of synthetic lethality in tumor cells producing 2HG: qHTS for the HT-1080-NT fibrosarcoma cell line | HT-1080-NT fibrosarcoma viability, CellTiter-Glo ATP luminescence, 48 h | 360,000 tested, 1.6% active | Potency, µM (series often up to 46.1 µM), without a hit: at the highest dose activity, negative = less viability, usual class: cytotoxic;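 further: NT is the 2HG producing partner of a matched IDH1 knockdown line; 0% = DMSO-treated cells and -100% = media-only wells without cells; nearly all actives have a fitted effect of over 55% in size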
#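 Toxicity toward the 2HG-producing NT line was scored as %Activity, normalised to DMSO and no-cell wells, from CellTiter-Glo luminescence after 48 hours' treatment.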
# HT1080 IDH1KD tx: qHTS for induction of synthetic lethality in tumor cells producing 2HG: qHTS for the HT-1080-IDH1KD cell line. HT-1080 IDH1 knockdown viability, ATP luminescence, 48 h. Potency, µM (top dose mostly 46.1 µM), for the others: at the highest dose activity, negative = toxicity, most hits filed as cytotoxic. 360,000 tested, 2% active. AID 686971, 2013;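 further: 0% = DMSO wells and -100% = cell-free medium wells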
#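 After a 2 h attachment period, IDH1KD HT-1080 cells took pin-transferred compound for 48 h at 37 °C; ATP-based luminescence after 10 min room-temperature reagent incubation reported viability.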
# HepG2 viability: qHTS for Inhibitors of TGF-b: Cytotox Counterscreen; 410,000 tested, 0.76% active; HepG2 CAGA-GFP viability, ATP luminescence, 18 h; Potency, µM (series often up to 46.1 µM), without a hit: at the highest dose activity change, negative = cytotoxicity, usual class: cytotoxic
#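 HepG2 CAGA-GFP cells (1000/well, DMEM with 1% FBS) received compound, then TGF-beta at 500 pg/mL final, and were incubated 18 hours at 37 degrees C. Viability was read by CellTiter-Glo luminescence. Media-only wells were set as complete cell-killing and DMSO as no toxicity.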
# TGFb SMAD3 inh: qHTS for Inhibitors of TGF-b; HepG2 CAGA-GFP TGF-b/SMAD3 reporter, GFP fluorescence, 18 h; TGF-beta stimulated, 500 pg/mL final; Potency, µM (highest dose often 46.1 µM), for the others: at the highest dose activity, negative = inhibition, hits mostly inhibitors; 410,000 tested, 1.2% active; further: on the % scale 0 is the no-effect control and ±100 the full control effect; nearly all actives have a fitted effect of over 65% in size
#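 Inhibition of TGF-beta-driven CAGA-GFP reporter expression in HEPG2 cells is measured by cellular GFP fluorescence after 18 h stimulation with 500 pg/mL recombinant TGF-beta in 1% FBS medium at 37 degrees C.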
# * hit, by the source's call; i = inactive; ? = inconclusive; . = not tested or not shown. The call rests on the fitted dose curve; in most records, active means well fitted curve in the direction sought with a large enough effect; inconclusive means small, poorly fitted or top-dose-only effect, or another doubt; inactive means no such curve, though single readings can be large; an effect the other way counts as inactive or inconclusive. Potency means the concentration at half of the fitted maximal effect.
SMILES,KB-V1 cytotox,KB-3-1 cytotox,HT1080-NT tox,HT1080 IDH1KD tx,HepG2 viability,TGFb SMAD3 inh
Nc1nnc(CCS(=O)(=O)c2cc(Cl)ccc2Cl)s1,i,i,15%,9%,9%,0%
O=C1CSC(=Nc2cccc(Cl)c2Cl)N1Cc1cccnc1,16µM*,i,-12%,-26%,-151%,-7%
NS(=O)(=O)c1ccc(NC(=O)c2cnn3c2NC(=C2CC2)C=C3C(F)F)cc1,?,i,.,.,-29%,-24%
COc1ccc(C2CC(C(F)(F)F)n3nc(C(=O)NCCN4CCOCC4)cc3N2)cc1 (stereo not given),i,i,-6%,1%,9%,-7%
COc1ccc(C2CC(=O)N(Cc3ccc(F)cc3)c3ccccc3S2)cc1 (stereo not given),15µM*,?,.,.,-43%,16µM*
O=C(CCN1CCc2ccccc2C(c2ccccc2)C1)c1ccc2c(c1)OCCO2 (stereo not given),?,?,?,?,-110%,?
CCOc1ccccc1NC(=O)C(=O)CC(=O)c1ccc(OC)cc1,16µM*,i,-16%,-14%,-5%,15%
CCCCOc1ccc(C(O)(CC)CCN2CCOCC2)cc1 (stereo not given),?,i,-13%,-15%,-30%,-19%
CN(Cc1ccccc1)c1nc2c(c(=O)[nH]c(=O)n2C)n1Cc1ccccc1F,i,i,-3%,-3%,-48%,-3%
CCOC(=O)c1ccc(NC(=O)c2nc[nH]c2C(=O)N[C@@H](Cc2ccccc2)C(=O)OC(C)(C)C)cc1,i,13µM*,-6%,3%,-52%,?
Cc1ccc(CN2CCCn3nc(C(=O)NCc4ccc(OC(C)C)cc4)cc3C2=O)cc1,i,?,.,.,-28%,0%
Cc1ccc2nc(SCC(=O)Nc3ccc(F)c([N+](=O)[O-])c3)[nH]c2c1,21µM*,i,-6%,-22%,-14%,?
O=C(Nc1cc(Cl)cc(Cl)c1)c1ccc(Cn2c(=O)[nH]c3ccsc3c2=O)cc1,i,16µM*,15%,4%,-37%,?
Oc1ccc2ccccc2c1/C=N/c1nc2c(s1)CCCC2,i,i,?,23µM*,0%,?
CCn1cc2nc(SCC(=O)Nc3ccc(OC)cc3OC)n(Cc3ccc(OC)cc3)c(=O)c2n1,?,?,3.7µM*,5.2µM*,2%,-2%
COc1cccc(/C=N/NC(=O)C(=O)N2CCCCCC2)c1O,i,i,?,13µM*,-26%,-11%
CC(OC(=O)c1ccc(S(C)(=O)=O)c([N+](=O)[O-])c1)C(=O)NC1C2CC3CC(C2)CC1C3 (stereo not given),?,i,.,.,-101%,3.2µM*
CCc1ccc(NC(=O)c2ccnc(C(C)(C)C)c2)cc1,21µM*,i,5%,-17%,-4%,3%
O=C(N/N=C/c1ccccn1)c1cccc([N+](=O)[O-])c1,i,i,-24%,?,-26%,-30%
CCn1cc(C(=O)OCC(=O)c2cc(C)n(-c3cccc(C(F)(F)F)c3)c2C)c(=O)c2ccc(C)nc21,23µM*,i,-3%,2%,-3%,-21%
CC(NCC(O)COc1ccc(Br)cc1)c1ccccc1 (stereo not given),i,i,?,?,-65%,?
Cc1ccc(N2CCN(C(=O)c3cccc([N+](=O)[O-])c3)CC2)cc1Cl,i,i,5%,3%,20%,?

# High-throughput results deposited in PubChem BioAssay by National Center for Advancing Translational Sciences (NCATS).
